From the supplement of paper PMC12067926
Unmarked numbers belong to inactive results.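 The calls were made as follows: active = growth AUC significantly below the DMSO wells by Dunnett test; inactive = the rest.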

Experiments:
Test in all cases: relative growth (AUC of 72 h growth curve relative to DMSO control, dAUC) (ratio); higher = more growth (less inhibition), active = hit call of the paper
Settings in all cases: 20 µM
[1] = test system: Aeromonas 1 (Aeromonas sp. AE235)
Procedure, shortened: (§1)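 For relative growth (dAUC), the spline-integrated area under the growth curve was divided by the mean of the DMSO controls. Results were averaged over three biological replicates. Each replicate used a 1:100 dilution, into 96-well plates holding each chemical at 20 µM (1% DMSO), of isolates from Icelandic stream sediments and Silwood Park soil or whole sediment communities that had been grown to carrying capacity in Luria–Bertani medium. Plates were shaken briefly before each hourly A600 reading over 72 h.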

[2] = test system: Aeromonas 2 (Aeromonas sobria)
Procedure, shortened: as §1

[3] = test system: Aeromonas 3 (Aeromonas popoffii)
Procedure, shortened: as §1

[4] = test system: Argrobacterium 1 (Agrobacterium sp.)
Procedure, shortened: as §1

[5] = test system: Arthrobacter 1 (Arthrobacter humicola)
Procedure, shortened: as §1

[6] = test system: Arthrobacter 2 (Arthrobacter humicola)
Procedure, shortened: as §1

[7] = test system: Arthrobacter 3 (Arthrobacter sp.)
Procedure, shortened: as §1

Community 10 = test system: Community 10
Procedure, shortened: as §1

Community 4 = test system: Community 4
Procedure, shortened: as §1

Community 6 = test system: Community 6
Procedure, shortened: as §1

Community 7 = test system: Community 7
Procedure, shortened: as §1

Community 8 = test system: Community 8
Procedure, shortened: as §1

Community 9 = test system: Community 9
Procedure, shortened: as §1

[8] = test system: Flavobacterium 1 (Flavobacterium glaciei)
Procedure, shortened: as §1

[9] = test system: Flavobacterium 2 (Flavobacterium succinicans)
Procedure, shortened: as §1

[10] = test system: Hymenobacter 1 (Hymenobacter glaciei)
Procedure, shortened: as §1

[11] = test system: Microbacterium 1 (Microbacterium arborescens)
Procedure, shortened: as §1

[12] = test system: Neobacillus 1 (Neobacillus soli)
Procedure, shortened: as §1

[13] = test system: Oryzobacter 1 (Oryzobacter terrae)
Procedure, shortened: as §1

[14] = test system: Paenibacillus 1 (Paenibacillus castaneae)
Procedure, shortened: as §1

SMILES	relative growth [1]	relative growth [2]	relative growth [3]	relative growth [4]	relative growth [5]	relative growth [6]	relative growth [7]	relative growth (Community 10)	relative growth (Community 4)	relative growth (Community 6)	relative growth (Community 7)	relative growth (Community 8)	relative growth (Community 9)	relative growth [8]	relative growth [9]	relative growth [10]	relative growth [11]	relative growth [12]	relative growth [13]	relative growth [14]
CNC(=O)ON=C(C)SC	0.953	0.974	1.01	0.974	0.962	1.01	0.971	1.14	1.09	1.05	0.999	0.942	1.04	1.03	1.03	1.07	0.999	1.01	0.947	1.07
CC(C)NC(=O)N1CC(=O)N(c2cc(Cl)cc(Cl)c2)C1=O	0.998	0.934	1.01	0.984	1.06	0.957	0.841	1.01	0.925	0.969	1.07	0.959	0.94	0.854	0.973	0.959	0.984	0.961	1.02	0.996
CCCC1COC(Cn2cncn2)(c2ccc(Cl)cc2Cl)O1 (stereo not given)	0.966	0.949	0.971	0.999	0.991	0.797	0.751	0.868	0.89	0.917	1.08	1	0.862	0.937	0.856	0.937	1.01	0.88	1.1	0.935
CSc1nnc(C(C)(C)C)c(=O)n1N	0.969	1.01	1.04	0.991	0.948	1.06	0.961	1.03	1.08	1.02	1	1.04	1.05	1.03	1.02	1.04	1	1.02	1.03	1.02
CO/C=C(/C(=O)OC)c1ccccc1COc1cccc(C(F)(F)F)n1	0.992	0.905	0.97	1.06	0.923	0.886	1.02	0.887	0.935	0.929	1.04	1	0.987	0.911	0.962	1.06	0.997	1.01	0.944	1.01
C[N+](C)(C)CCCl	0.996	0.944	0.977	1.01	1.05	1	0.987	0.819	0.978	0.92	0.749	0.988	1.01	1.09	0.996	0.977	0.994	0.993	1.05	0.97
O=C(O)COc1ccc(Cl)cc1Cl	0.976	0.999	0.998	0.944	0.921	0.958	0.969	–	1.04	1.02	1.08	0.972	1.03	0.966	1.02	1.07	1.02	1	0.964	1.01
N#Cc1nn(-c2c(Cl)cc(C(F)(F)F)cc2Cl)c(N)c1[S+]([O-])C(F)(F)F (stereo not given)	0.981	0.935	1	1.01	0.911	0.914	0.853	1.05	1.07	1.06	0.995	1.05	1.04	0.977	1.01	1.05	1	0.993	0.998	1.02
CCOP(=S)(OCC)Oc1nc(Cl)c(Cl)cc1Cl	1.05	1	1.06	0.979	1.04	0.994	1.08	0.928	0.974	0.953	0.998	1.02	1.06	1.05	0.996	1.07	0.991	1.07	1.04	1.04
COP(=S)(OC)SCN1C(=O)c2ccccc2C1=O	1.02	1.03	1.01	0.987	0.962	0.748	1.09	–	1.02	1.03	1.04	1.02	1.04	0.982	0.975	1.02	0.992	1.03	0.954	1.06
COC(=O)NC(=S)Nc1ccccc1NC(=S)NC(=O)OC	0.978	0.978	0.998	1.02	0.923	0.973	1.07	–	0.943	0.97	1.03	0.993	1.05	1.08	0.993	0.952	1	1.01	0.947	0.934
CCC(C)c1ccccc1OC(=O)NC (stereo not given)	1	0.975	0.991	1.06	0.921	1.08	1.08	1.08	1.06	1.07	1.02	1.05	1.07	1.11	1.02	0.856	1.04	1.06	0.993	1
COC(=O)N(OC)c1ccccc1COc1ccn(-c2ccc(Cl)cc2)n1	1.04	0.927	0.979	1.04	1.16	1.02	0.903	0.903	0.941	1.03	1.11	1.04	1.09	0.969	0.979	1.08	0.98	1.03	1.17	0.944
CCOC(=O)OC1=C(c2cc(C)ccc2C)C(=O)N[C@]12CC[C@@H](OC)CC2	0.965	0.981	1.01	1.03	1.17	1.03	0.986	0.945	1.14	1.02	1.03	0.995	1.03	1.08	1.05	0.987	1.01	1.09	1.05	1.01
CC(C)OC(=O)C(C(=O)OC(C)C)=C1SCCS1	0.961	0.967	0.993	1.02	1.02	0.922	0.975	0.804	0.901	0.886	1.15	1	0.964	0.993	0.947	1.09	1.02	1.01	1.12	0.965
CNC(=O)Oc1cccc2ccccc12	0.941	0.918	0.921	1.09	0.924	1.07	1.14	0.847	0.976	1.01	0.845	1.06	0.967	1.09	1.01	1.03	1.02	1.04	0.972	1
Cc1cc(C)c(C2=C(OC(=O)CC(C)(C)C)C3(CCCC3)OC2=O)c(C)c1	1.09	0.978	1.05	1.11	0.927	0.864	0.789	0.848	1.19	0.917	0.932	1.08	1.03	0.346 (active)	0.981	0.896	1.02	1.01	1.16	0.994

SMILES	relative growth [1]	relative growth [2]	relative growth [3]	relative growth [4]	relative growth [5]	relative growth [6]	relative growth [7]	relative growth (Community 10)	relative growth (Community 4)	relative growth (Community 6)	relative growth (Community 7)	relative growth (Community 8)	relative growth (Community 9)	relative growth [8]	relative growth [9]	relative growth [10]	relative growth [11]	relative growth [12]	relative growth [13]	relative growth [14]
CCC(=O)Nc1ccc(Cl)c(Cl)c1	0.948	0.953	0.955	0.923	1.12	1	1.02	0.919	1.07	1.01	0.951	1.06	1.03	1.02	0.965	0.981	1.02	0.962	1.02	0.968
COc1ccc(C(=CC(=O)N2CCOCC2)c2ccc(Cl)cc2)cc1OC (mixture of isomers)	0.973	0.993	0.998	1.03	1.06	0.983	0.973	0.919	1.07	0.974	0.947	0.986	1.03	1.07	0.979	1.05	1.03	1.02	1.12	0.961
COP(=O)(NC(C)=O)SC (stereo not given)	1.02	0.995	0.998	1.03	0.984	0.906	1.05	0.781	1.01	0.892	0.831	0.99	1.03	1.06	0.982	1	1.01	1.01	1.04	0.959
COc1cccc(C(=O)NN(C(=O)c2cc(C)cc(C)c2)C(C)(C)C)c1C	0.951	0.969	0.979	0.982	0.98	0.884	1.02	0.786	0.822	0.89	1.12	1.03	0.893	0.818	0.92	0.923	0.977	0.914	1.06	0.926
COC(=O)Nc1nc2ccccc2[nH]1	1.01	0.956	0.973	0.992	1.04	1.05	1.12	0.869	1.02	0.998	0.965	0.959	1.04	1.13	1	1.01	0.974	1.13	1.07	0.946
Oc1ccccc1-c1ccccc1	1.01	0.967	1.01	0.914	0.929	0.866	0.964	0.954	0.851	0.973	1.12	0.988	0.974	0.75	0.946	0.951	1.04	0.9	1.12	0.888
O=C1C=C(N(Cc2ccc(Cl)nc2)CC(F)F)CO1	0.953	0.967	0.978	0.974	1.05	1.08	1.01	0.814	1.01	0.923	0.945	0.997	0.992	1.09	0.993	1.1	1.04	1.02	1.11	0.899
CCCN(CCOc1c(Cl)cc(Cl)cc1Cl)C(=O)n1ccnc1	1.02	0.971	1	1.01	0.702	0.209 (active)	0.352 (active)	0.868	0.934	0.982	0.969	1.02	0.998	0.335 (active)	0.935	0.75	0.953	1.05	0.236 (active)	0.59 (active)
Cc1c(COC(=O)[C@@H]2[C@H](/C=C(\Cl)C(F)(F)F)C2(C)C)cccc1-c1ccccc1 (racemic)	0.988	0.992	1.05	1.06	1.17	0.833	0.786	0.993	0.998	1.05	1.06	1.1	0.947	0.869	1	1.06	1.05	0.943	1.07	0.975
CC1=NNC(=O)N(/N=C/c2cccnc2)C1	1.04	1.04	1.04	0.954	1.13	1.13	1.05	–	1.1	1.14	0.897	0.918	1.2	1.04	1.05	1.12	1	1.16	1.01	1.06
CON(C)C(=O)Nc1ccc(Cl)c(Cl)c1	0.924	0.996	0.996	0.869	0.952	0.595 (active)	0.929	–	0.943	0.995	1.01	1.07	1.03	1.01	0.923	0.961	1.05	0.908	1.04	1
Cc1nc(N(C)C)nc(OC(=O)N(C)C)c1C	0.991	0.948	0.968	0.962	0.924	0.847	0.932	–	0.871	0.942	1.12	0.951	0.938	0.924	0.965	0.864	0.988	0.928	0.936	0.942
CNC(=O)CSP(=S)(OC)OC	0.944	0.984	0.967	1.02	1.04	0.992	0.978	–	0.765	0.957	1.12	0.999	0.921	1.06	0.966	0.971	1	0.948	1.07	0.975
CN/C(=N/CC1CCOC1)N[N+](=O)[O-] (stereo not given)	1	1.02	1.05	1.02	1.01	1.03	0.998	–	1.09	1	1.01	1.03	1.04	1.04	1.02	1.06	1.02	0.994	0.957	1.01
CN(C)C(CSS(=O)(=O)O)CSS(=O)(=O)O	0.987	0.976	0.992	0.997	1.02	1.04	1.04	–	1.04	0.914	1	1.02	0.942	1.09	1	1.07	1.06	1	1.13	0.935
CNC(=O)c1cc(C#N)cc(C)c1NC(=O)c1cc(Br)nn1-c1ncccc1Cl	0.986	0.95	1.01	1.03	1	0.967	0.99	–	0.903	0.946	1.05	0.986	1.02	1.02	0.975	0.978	0.993	0.957	1.06	0.915
